# Data taken from PubChem BioAssay (EPA / NIEHS).
# “And” between values parts separate entries of the source, which are not always exact repeats. Equal entries are not always repeated. Inconclusive results are not listed. Some structures have more than one record in an assay (separate samples or runs), and their calls can disagree. The source made the active and inactive calls. Rule for the calls, unless noted: active = hit-call score of the fitted dose curve at least 0.9, where 1 is the maximum; inactive = score below 0.9.
# Tests used:
# [1] = UKN4_HCS_LUHMES_cell_viability: Viability Assessment in the University of Konstanz (UKN) Leist Lab Neurite Outgrowth Assay in human LUHMES cells (UKN4) (AID 2284232)
# Description: UKN4_HCS_LUHMES is a cell-based, multiplexed-readout assay screening for neurite outgrowth and cell viability that uses LUHMES, a human central nervous system cell line, with measurements taken at […] after chemical dosing in a microplate: 96-well plate. UKN4, also referred to as NeuriTox, is an assay that uses LUHMES neuronal precursors as a model of dopaminergic neuronal differentiation. Following a 2-day differentiation period, cells are exposed to chemicals for 24 hr and neurite area is evaluated as a marker of neurite outgrowth using high-content imaging of cells stained with calcein AM. Cell viability is assessed using stain Hoechst H-33342.UKN4_HCS_LUHMES_cell_viability is an assay component measured from the UKN4_HCS_LHUMES assay. It is designed to make measurements of enzyme activity, a form of viability reporter, as detected with Fluorescence intensity signals by HCS Fluorescent Imaging.The assay endpoint UKN4_HCS_LUHMES_cell_viability was analyzed with bidirectional fitting relative to DMSO as the negative control and baseline of activity. Using a type of viability reporter, gain or loss-of-signal activity can be used to understand viability effects. To generalize the intended target to other relatable targets, this assay endpoint is annotated to the cell cycle intended target family, where the subfamily is viability.
# Proliferating LUHMES cells are seeded in proliferation medium for 24 hours. Day 0: Medium is changed from proliferation medium to differentiation medium. Day 2: Cell number reaches about 30-40 Mio per T175 flask. Cells are trypsinized and replated onto 96-well plates (30000 cells/well in 90 ul) in differentiation medium without cAMP and GDNF. At about 30 min - 2 hours after seeding, when cells have attached, the compounds are added (10 ul of each dilution; total volume 100 ul). Day 3: 23.5 h after toxicant treatment, cells are live-stained with H-33342 and calcein-AM and incubated for 30 min. After 24 h of treatment (including staining), the cells are imaged using a high-content microscope (Cellomics).
# [2] = UKN2_HCS_IMR90_cell_viability: Viability Assessment in the University of Konstanz (UKN) Leist Lab Neural Crest Cell Migration Assay in human induced IMR90 Pluripotent Stem Cells (UKN2) (AID 2284233);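 note: viability of neural crest cells differentiated from IMR90 iPSC measured by calcein-AM fluorescence imaging; cells exposed to compound for 24 h after a 24 h migration phase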
# In short: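 cMINC format, iPSC-derived neural crest (IMR90); 24 h migration (EGF/FGF, N2-S), then 24 h toxicant. Calcein-AM/H-33342 stain 30 min; fluorescence intensity by HCS; DMSO-normalised, bidirectional fitting.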
# [3] = CCTE_Mundy_HCI_Cortical_NOG_NeuronCount: CCTE's Neurite Outgrowth Assay in rat cortical cells for Neuron Count, Mundy Lab (AID 2284236; active = hit-call score of the fitted dose curve at least 0.9, where 1 is the maximum;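 note: neurons counted by imaging betaIII-tubulin and Hoechst stained cortical cells; cells exposed to compound for about 48 hours before fixation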)
# In short: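 Read-out: neuron number by high-content imaging of betaIII-tubulin (Alexa Fluor-488) and Hoechst-labelled rat primary cortical cells.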
# [4] = read-out: Tumor necrosis factor (Homo sapiens) (UniProt P01375); experiment: BSK_BT_xTNFa: BioMAP Diversity Plus: BT Assay for Tumor necrosis factor alpha (TNF-alpha) Biomarker Activity (AID 2284230); conditions: primary human B cells with PBMC
# Description: BSK_BT is a cell-based, multiplexed-readout assay that uses B cell and peripheral blood mononuclear cells, a human vascular primary cell co-culture, with measurements taken at 24 hours after chemical dosing in a microplate: 96-well plate.BSK_BT_xTNFa is an assay component of the BSK_BT assay. It measures secreted TNF-alpha related to regulation of gene expression using LumineX xMAP technology.Data from the assay component BSK_BT_xTNFa was analyzed at the endpoint, BSK_BT_xTNFa, in the positive analysis fitting direction relative to DMSO as the negative control and baseline of activity. Using a type of cytokine quantitation reporter, gain or loss-of-signal activity can be used to understand protein changes. To generalize the intended target to other relatable targets, this assay endpoint is annotated to the 'cytokine' intended target family, where the subfamily is 'inflammatory factor'.
# (§1) The levels of cell surface (or secreted, indicated by the prefix "s") biomarker endpoints were measured by ELISA. Overt cytotoxicity to cells in confluent adherent cultures (all systems other than the BT system) was assessed by measuring total protein levels using sulforhodamine B (SRB) staining in parallel cultures at the time of biomarker measurements, indicated as SRB endpoints. For proliferation assays for adherent cell types, individual cell types are cultured at sub-confluence and relative cell numbers quantified by SRB staining at time points optimized for each system (48 h: 3C and CASM3C systems; 72 h: BT and HDF3CGF systems; 96 h: SAg system). SRB was performed by staining cells with 0.1% SRB after fixation with 10% TCA and reading wells at 560 nm.Viability and proliferation of PBMC (T cells) was quantified by Alamar Blue reduction for the SAg and BT systems. For PBMC viability (referred to as PBMC Cytotoxicity within the assay endpoint names), cells were plated (75,000/well in a 96-well plate) and then chemical samples added for 1 h before addition of activators, SEB and TSST-1 (20 ng/mL final concentration each). Cells were incubated for 90 h. Then, Alamar Blue (20 uL/well) (Invitrogen, Cat DAL1100) was added for 6 h, and the plates were read with a fluorescence microplate reader at 546/580 nm (excitation/emission). For PBMC proliferation, cells were plated and activated as above but incubated for only 16 h prior to addition of Alamar Blue. Plates were read after 6 h.
# [5] = read-out: Vascular cell adhesion molecule 1 (VCAM1), VCAM1 (gene 7412); experiment: BSK_MyoF_VCAM1: BioMAP Diversity Plus: MyoF Assay for Vascular cell adhesion molecule 1 (VCAM1) Biomarker Activity (AID 2284231); conditions: primary human lung fibroblasts
# In short: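 Primary human lung fibroblasts (BioMAP MyoF system) dosed with chemical, VCAM-1 measured by ELISA 24 hours later. Fitted in the positive direction against DMSO; parallel SRB staining assessed cytotoxicity.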
# [6] = read-out: Collagen I, COL1A1 (gene 1277); experiment: BSK_MyoF_CollagenI: BioMAP Diversity Plus: MyoF Assay for Collagen I Biomarker Activity (AID 2284238); conditions: primary human lung fibroblasts
# In short: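 Primary human lung fibroblasts (MyoF system) treated 24 h; Collagen I quantified by ELISA and fitted in positive direction against DMSO. Parallel SRB total-protein staining assessed overt cytotoxicity.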
# [7] = read-out: Collagen III, COL3A1 (gene 1281); experiment: BSK_MyoF_CollagenIII: BioMAP Diversity Plus: MyoF Assay for Collagen III Biomarker Activity (AID 2284239); conditions: primary human lung fibroblasts
# Description: BSK_MyoF is a cell-based, multiplexed-readout assay that uses lung fibroblasts, […], with measurements taken at 24 hours after chemical dosing in a microplate: 96-well plate.BSK_MyoF_CollagenIII is an assay component measured in the BSK_MyoF assay. It measures Collagen III antibody related to regulation of gene expression using ELISA technology.Data from the assay component BSK_MyoF_CollagenIII was analyzed at the endpoint, BSK_MyoF_CollagenIII, in the positive analysis fitting direction relative to DMSO as the negative control and baseline of activity. Using a type of binding reporter, gain or loss-of-signal activity can be used to understand protein changes. To generalize the intended target to other relatable targets, this assay endpoint is annotated to the 'cell adhesion molecules' intended target family, where the subfamily is 'collagen'.
# as §1
# [8] = TAMU_PeakParms_SingleDonor1434_QT: Texas A&M University (TAMU) 1.5-hr Human Induced Pluripotent Stem Cell (iPSC)-derived Cardiomyocytes Calcium (Ca+2) Flux Assay for Cardiotoxicity: QT (decay-rise ratio) (AID 2284235; active = hit-call score of the fitted dose curve at least 0.9, where 1 is the maximum)
# In short: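 Decay/rise ratio of calcium-flux fluorescence scored after 90 min exposure (37C) of donor 1434 iPSC cardiomyocytes to 0.2–100 uM (0.5% DMSO). Beat-cessation and severe-notch points removed; POD is EC05, a 5% rise over DMSO.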
# [9] = TAMU_HCS_1.5hr_SingleDonor1434_Cytotoxicity: Cytotoxicity Assessment using High-content Screening (HCS) Fluorescent Imaging for the Texas A&M University (TAMU) 1.5-hr Human Induced Pluripotent Stem Cell (iPSC)-derived Cardiotoxicity Assay (AID 2284234; active = hit-call score of the fitted dose curve at least 0.9, where 1 is the maximum)
# Description: TAMU_HCS_1.5hr is a cell-based, multiplexed-readout assay that uses iPSC-derived cardiomyocytes with measurements taken at 1.5 hours after chemical dosing in a microplate: 384-well plate.TAMU_HCS_1.5hr_SingleDonor1434_Cytotoxicity is a phenotype derived from the Total.Cells parameter and uses an EC10 as its POD (10% decrease in total cell count, compared to controls). Total Cells measures the total number of nuclei (cell count) using HCS Fluorescent Imaging technology. There is no preprocessing performed on the data to model this phenotype.Data from the assay component TAMU_HCS_1.5hr_Cytotoxicity was analyzed into 1 assay endpoint. This assay endpoint, TAMU_HCS_1.5hr_Cytotoxicity, was analyzed in the positive analysis fitting direction relative to DMSO as the negative control and baseline of activity. Using a type of viability reporter, loss-of-signal activity can be used to understand changes in the viability. To generalize the intended target to other relatable targets, this assay endpoint is annotated to the cell cycle intended target family, where the subfamily is cytotoxicity. […]
# [10] = CCTE_Mundy_HCI_Cortical_NOG_BPCount: CCTE's Neurite Outgrowth Assay in rat cortical cells for Branch Point Count, Mundy Lab (AID 2284237);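 note: branch points counted about two days after chemical exposure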
# In short: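 Measured 50.33 h after dosing, this morphology endpoint uses rat primary cortical cultures labelled for betaIII-tubulin. Branch points are quantified by high-content imaging, with DMSO as negative control and baseline.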
# Chain of Tumor necrosis factor (Homo sapiens) (P01375 whole entry, looked up): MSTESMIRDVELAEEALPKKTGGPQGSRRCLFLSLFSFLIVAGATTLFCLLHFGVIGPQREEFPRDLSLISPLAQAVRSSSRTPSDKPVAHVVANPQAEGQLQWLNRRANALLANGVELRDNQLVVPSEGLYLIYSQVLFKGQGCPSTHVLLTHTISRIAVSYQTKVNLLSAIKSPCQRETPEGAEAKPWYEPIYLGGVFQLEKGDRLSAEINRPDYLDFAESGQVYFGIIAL
structure (smiles),measurement,setting,value
CC1=C(/C=C/C(C)=C/C=C/C(C)=C/C(=O)O)C(C)(C)CCC1,AC50,[1],48 µM (active)
same,outcome,[2],inactive
same,outcome,[3],inactive
CCCCCCCCCCCCCC[N+](C)(C)C,AC50,[4],2.59 µM (active)
same,AC50,[5],3.84 µM (active)
same,AC50,[6],1.5 µM (active)
same,AC50,[7],1.85 µM (active)
c1ccc2c(c1)Cc1ccccc1-2,outcome,[8],inactive
c1ccc2c(c1)ccc1ccccc12,outcome,[8],inactive
FC(F)(I)C(F)(F)C(F)(F)C(F)(F)C(F)(F)C(F)(F)I,AC50,[4],21.2 µM (active) [middle of 5 runs]
same,AC50,[5],5.28 µM (active) [middle of 5 runs]
same,AC50,[6],4.42 µM (active) [middle of 5 runs]
same,AC50,[7],4.38 µM (active) [middle of 5 runs]
C[C@@H]1C[C@H]2[C@@H]3CCC4=CC(=O)C=C[C@]4(C)[C@@]3(F)[C@@H](O)C[C@]2(C)[C@@]1(O)C(=O)COP(=O)(O)O,AC50,[4],245 nM (active) and 100 nM (active)
same,outcome,[5],inactive
same,outcome,[6],inactive
same,outcome,[7],inactive
OCCC(F)(F)C(F)(F)C(F)(F)C(F)(F)C(F)(F)C(F)(F)F,AC50,[4],41.4 µM (active)
same,outcome,[4],inactive
same,outcome,[5],inactive
same,AC50,[6],54.6 µM (active)
same,outcome,[6],inactive
same,outcome,[7],inactive
CC#C[C@]1(O)CC[C@H]2[C@@H]3CCC4=CC(=O)CCC4=C3[C@@H](c3ccc(N(C)C)cc3)C[C@@]21C,outcome,[1],inactive
same,AC50,[2],16.5 µM (active) and 8.62 µM (active)
same,outcome,[9],inactive
same,AC50,[3],69.2 µM (active) and 15 µM (active)
same,AC50,[10],26.2 µM (active) and 24.2 µM (active)
C=C(C)C(=O)OCCC(F)(F)C(F)(F)C(F)(F)C(F)(F)C(F)(F)C(F)(F)F,outcome,[4],inactive
same,outcome,[5],inactive
same,outcome,[6],inactive
same,outcome,[7],inactive
CN1CCC[C@H]1c1cccnc1,outcome,[1],inactive
same,outcome,[2],inactive
same,outcome,[3],inactive
OCCC(F)(F)C(F)(F)C(F)(F)C(F)(F)C(F)(F)C(F)(F)C(F)(F)C(F)(F)F,AC50,[4],45.5 µM (active) and 41.3 µM (active)
same,AC50,[5],13.4 µM (active) and 9.75 µM (active)
same,AC50,[6],19.8 µM (active) and 17.2 µM (active)
same,AC50,[7],14.5 µM (active) and 10 µM (active)
NCC(F)(F)C(F)(F)C(F)(F)C(F)(F)C(F)(F)C(F)(F)C(F)(F)F,outcome,[4],inactive
same,outcome,[5],inactive
same,outcome,[6],inactive
same,outcome,[7],inactive
c1ccc2cc3c(ccc4ccccc43)cc2c1,outcome,[8],inactive
